Compounds with a hit are over-represented: about 3.6% of the library has one in this group of screens.
BoNT-A LC inh2 = BoNT A light chain protease inhibition; 360,000 compounds, 0.17% hits; multiplex microsphere protease substrate cleavage, flow cytometry; AID 588499; inhibition, % at 10 µM
BoNT-F LC inh = inhibitors of Botulinum neurotoxin F light chain protease | Multiplex microsphere protease cleavage assay, flow cytometry | inhibition, % at 10 µM | 360,000 compounds, 0.22% hits | AID 588497; in the data active = inhibition above about 35%, passing the limit was not always enough; inconclusive = no clear call, values can overlap the other calls
Bead autofluor = compound fluorescence in toxin protease inhibitor counterscreen; compound autofluorescence counterscreen, microsphere flow cytometry; stronger effect = higher value; fluorescence intensity (test concentration not listed); 360,000 compounds, 3.1% hits; AID 624483; in the data active = fluorescence intensity above about 16000; inconclusive = no clear call, values can overlap the other calls
MazF activator = activators of E. coli MazEF toxin-antitoxin RNase | AID 504720 | FAM/BHQ RNA-DNA oligo cleavage fluorescence, 5 h | 350,000 compounds, 0.32% hits | P0AE70 | activation, % at 20 µM; in the data active = activation above about 50%
Target sequence (P0AE70 whole entry, looked up): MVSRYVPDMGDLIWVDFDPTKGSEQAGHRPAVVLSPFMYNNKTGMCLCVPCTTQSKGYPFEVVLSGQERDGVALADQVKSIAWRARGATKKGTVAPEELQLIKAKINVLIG
Anthrax LF inh2 = blocks Bacillus anthracis lethal factor protease; P15917; multiplex microsphere protease cleavage assay, LF; inhibition, % at 10 µM; 360,000 compounds, 0.12% hits; AID 588501
Numbers stand for hits; . = inactive; ? = inconclusive; / = no result shown; + = active, no number. Cut-off read from the data, not from the text of the source, unless noted: active = inhibition above about 30%; inconclusive = no clear call, values can overlap the other calls; inactive = below that.

SMILES	BoNT-A LC inh2	BoNT-F LC inh	Bead autofluor	MazF activator	Anthrax LF inh2
CN(C)c1ccc(CNn2cnnc2SCC(=O)NC(C)(C)C)cc1	.	.	.	.	.
CCOC(=O)C1CCN(Cc2nc3ccccc3c(=O)n2-c2ccc(F)cc2)CC1	/	/	/	.	/
Cc1nc(NC(=O)c2ccc(-c3cc4ccccc4oc3=O)cc2)ccc1Br	.	.	.	.	.
Cc1nn(C)cc1C1C2=C(CC(C)(C)CC2=O)N(c2ccccc2)C2=C1C(=O)CC(C)(C)C2	.	.	.	.	.
COCCNc1c(-c2cc3ccc(C)c(C)c3[nH]c2=O)nc2ccccn12	.	.	.	.	.
O=C(Cc1ccccc1)NCC(=O)N1CCN(Cc2cccc(Cl)c2)CC1	.	.	.	.	.
COc1cc(OC)cc(-c2noc(-c3csc([C@@H]4O[C@H](CO)[C@H](O)[C@H](O)[C@H]4O)n3)n2)c1	.	.	.	/	.
COc1ccc(C(=O)c2sc3nc(C)cc(-c4cccs4)c3c2N)cc1OC	71	47	.	.	49
Cc1cc(C)n2c(Nc3c(C)cccc3C)c(-c3cccnc3)nc2n1	.	.	.	/	.
COc1cc(/C=C/CNC[C@H]2O[C@@H](n3ccc(N)nc3=O)[C@H](O)[C@@H]2O)ccc1O	.	.	.	.	.
Cn1ncc2c(N3CCN(c4ccc(Cl)c(Cl)c4)CC3)ncnc21	.	.	.	.	.
COc1cc(-n2cnnn2)ccc1S(=O)(=O)N1CCOCC1	?	.	22844	.	.
CCC(=O)N1CCCC(C(=O)Nc2nc3ccccc3[nH]2)CC1 (stereo not given)	.	.	.	/	.
COC(=O)c1ccc(C(=O)OC)nc1	.	35	.	.	.
O=C(NCc1ccccn1)C1CCN(Cc2cnn(-c3ccccc3)c2-n2cccc2)CC1	.	.	22540	.	.
Nc1nc(-c2ccccc2)ns1	.	.	.	.	.
COc1ccc(N(CC(=O)NCc2cccs2)S(=O)(=O)c2ccc(C(C)=O)cc2)cc1	.	.	.	.	.
COc1ccc(S(=O)(=O)n2nc(-c3cc(OC)c(OC)c(OC)c3)cc2N)cc1OC	.	.	.	.	.
CSc1ccccc1NC(=O)CSCc1ccc(Br)cc1	.	.	16464	.	.
COc1cc(C2NC(=S)NC(c3ccccc3)=C2C(C)=O)cc(Cl)c1OCC(=O)O (stereo not given)	.	.	23312	.	.
COc1cc(/C=C2\C(=N)N3N=C(C)SC3=NC2=O)cc(OC)c1OCCOc1ccccc1C	.	55	.	.	.
CN(C)CCCn1c(-c2ccccc2)nc(=S)c2c1CCCC2	?	.	19594	.	.
Cn1c(CCCNC(=O)c2ccco2)nc2ccccc21	.	.	.	.	.
COc1ccccc1NC(=O)NC(=O)c1ccccc1	.	?	.	.	.
CCc1c(C)nc2ncnn2c1Nc1ccc(C)cc1	.	.	.	.	.
SMILES	BoNT-A LC inh2	BoNT-F LC inh	Bead autofluor	MazF activator	Anthrax LF inh2
COc1cccc(C(=O)N(Cc2nc(-c3ccc(C)cc3)no2)C(C)C)c1	?	.	23492	.	.
O=C(CN(c1ccc(F)cc1)S(=O)(=O)c1ccc2c(c1)OCCO2)NCC1CCCO1 (stereo not given)	.	.	22449	.	.
Cc1cc(C)c(C)c(OCc2nc(-c3cccnc3)no2)c1	.	.	21478	.	.
CC1=CCC2C(=O)N(c3ccc4ccccc4n3)C(=O)C2C1 (stereo not given)	.	.	.	.	.
N#C/C(=C\c1cc(Cl)cc(Cl)c1O)C(=O)NC1CCCCC1	?	.	16628	.	.
Cc1c(C(=O)N2CCN(c3ccccn3)CC2)oc2ccccc12	.	.	22383	.	.
COc1ccccc1NC(=O)N(C)C[C@@H]1OCc2cnnn2CCCC(=O)N([C@H](C)CO)C[C@@H]1C	.	.	.	.	.
CCCCNS(=O)(=O)c1ccc(OC)c2ncccc12	?	.	19492	.	.
COc1cccc(NC(=O)C(C#N)Cc2ccncc2)c1 (stereo not given)	.	.	19544	.	.
COc1ccccc1N1CCN(c2ncnc3n[nH]c(Br)c23)CC1	.	.	.	/	.
Cc1ccc(S(=O)(=O)NN=Cc2ccccc2Cl)cc1	.	.	.	.	.
CCOC(=O)c1cc(C)n(Cc2ccc(OCC)c(OC)c2)c1C	.	.	17147	.	.
CCOC(=O)c1cc2c(c(CCO)n1)[C@H](CCO)N(S(=O)C(C)(C)C)C2 (stereo not given in full)	.	.	.	.	.
O=C1NC(=O)C(=Cc2cn(CCOc3ccc4c(c3)OCO4)c3ccccc23)C(=O)N1	.	.	.	528	.
O=C(COC(=O)c1ccccc1NS(=O)(=O)c1cccs1)NCC12CC3CC(CC(C3)C1)C2	.	.	.	.	.
COC(=O)c1ccc(OCC(=O)NC2CCCCCCC2)cc1	.	.	.	.	.
CCOC(=O)/C=c1\s/c(=C\c2ccc3cc(OC)ccc3c2)c(=O)n1CC(=O)NCC1CCCO1 (stereo not given)	.	.	.	170	.
Cc1cc(C)cc(OCC(=O)NNC(=O)CC(C)c2ccccc2)c1 (stereo not given)	.	.	.	.	.
CC(=O)Nc1cccc(/C(C)=N/Nc2ccc(S(=O)(=O)Nc3ccccc3C(=O)O)cc2[N+](=O)[O-])c1	.	.	?	.	.
CC(C)NC(=O)CN1C(=O)C(=O)c2ccccc21	?	.	22994	.	.
COC(=O)Nc1ccc(Oc2ccccc2)cc1	.	.	21537	.	.
COc1cc(NC(=O)Cc2nn(C)c(=O)c3ccccc23)cc(OC)c1OC	?	.	17080	.	.
Cc1ccc(/C=N/NC(=O)c2nnn(-c3nonc3N)c2CN(C)c2ccccc2)s1	.	.	.	.	.
O=C(CCn1cccc1)Nc1ccc(OC(F)(F)F)cc1	.	.	.	.	.
O=C(NCc1cccnc1)c1ccc2c(c1)OCO2	?	.	22188	.	.
SMILES	BoNT-A LC inh2	BoNT-F LC inh	Bead autofluor	MazF activator	Anthrax LF inh2
Cc1cc(C)c2[nH]c(=O)c(CN(CC3CCCO3)S(=O)(=O)c3ccc4c(c3)OCCO4)cc2c1 (stereo not given)	.	.	21471	.	.
O=c1cc(-c2ccccc2)cc(-c2ccccc2)n1O	.	.	.	.	.
Cc1ccc(S(=O)(=O)/N=C(\N)Nc2nc(C)c3ccc(C)cc3n2)cc1	.	.	.	.	.
COc1ccc(N/C=C2\CCOC2=O)cc1	.	.	16257	.	.
CN(Cc1cnn(Cc2ccccc2)c1)C(=O)CN=C1NS(=O)(=O)c2ccccc21	.	.	.	.	.
Cc1ccc(-n2c(Cc3ccccc3)nnc2SCC(=O)NNC(=O)Cc2ccccc2)cc1	.	.	16282	.	.
Cc1ccc(S(=O)(=O)c2nc(-c3ccco3)oc2SCC(N)=O)cc1	.	.	.	.	.
CCCOc1ccc(-c2nc(C#N)c(N3CCC(C(N)=O)CC3)o2)cc1	.	.	19961	.	.
CC(C)(C)C1N=C(c2ccc3ccccc3c2)OC1=O (stereo not given)	.	.	.	.	.
Cc1ccc(C)c2[nH]c(=O)c(CN(CC3CCCO3)C(=O)NC3CCCCC3)cc12 (stereo not given)	?	.	19956	.	.
